This is part of a sample that, as a whole, favours compounds with a hit. Of some 79,000 tested, about 15% had one in any assay. No stated cut-off is given here; in the data, active means growth inhibition above about 70%; inactive means the rest.
How the values were obtained:
[1] = NCI Yeast Anticancer Drug Screen. Data for the rad50 strain (AID 155);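 further: 0% = growth of vehicle-only cultures of the same strain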; settings: S. cerevisiae rad50 strain growth inhibition; at 50.0 µM; stronger effect = higher value
Outline: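 Compounds were tested on a yeast strain with an engineered DNA damage repair alteration; the reported value is growth inhibition normalised to vehicle treatment.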

[2] = NCI Yeast Anticancer Drug Screen. Data for the mec2-1 strain (AID 157); settings: S. cerevisiae mec2-1 strain, at 50.0 µM, stronger effect = higher value
Outline: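 Compounds were applied to mec2-1 yeast cells. Their growth was then compared with that of vehicle-treated cultures to give growth inhibition.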

[3] = NCI Yeast Anticancer Drug Screen. Data for the sgs1 mgt1 strain (AID 161);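 further: 0% = growth of cultures given vehicle only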; settings: S. cerevisiae sgs1 mgt1 strain, at 50.0 µM, stronger effect = higher value
Outline: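 Growth of a repair-deficient yeast mutant was monitored after compound treatment and expressed as inhibition relative to vehicle-treated cultures.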

[4] = NCI Yeast Anticancer Drug Screen. Data for the cln2 rad14 strain (AID 165);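 further: 0% = growth equal to vehicle treated cultures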; settings: S. cerevisiae cln2 rad14 strain, at 50.0 µM, stronger effect = higher value
Outline: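 Strain: cln2 rad14 yeast, altered in cell cycle control and DNA damage repair. Read-out: growth inhibition vs vehicle.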

[5] = NCI Yeast Anticancer Drug Screen. Data for the bub3 strain (AID 167); settings: S. cerevisiae bub3 mutant strain, at 50.0 µM, stronger effect = higher value
Outline: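 Growth of a checkpoint-deficient yeast mutant is measured after compound exposure. Values represent inhibition relative to vehicle.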

[6] = NCI Yeast Anticancer Drug Screen. Data for the mlh1 rad18 strain (AID 175); settings: S. cerevisiae mlh1 rad18 strain growth inhibition; at 50.0 µM; stronger effect = higher value
Outline: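 A repair-deficient yeast strain is exposed to test compound, and growth is scored relative to vehicle-treated controls.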

Measured: growth inhibition

O=C1c2ccccc2C(=O)N1/N=C/c1ccc([N+](=O)[O-])cc1
inactive: [1] -4.4% | [2] -17% | [3] -16.3% | [4] -11.5% | [5] -13.9% | [6] -22.5%

OC(c1ccccc1)C(Cl)c1ccccc1 (configuration not stated)
inactive: [1] 1% | [2] -2.25% | [3] 1.9% | [4] -13.8% | [5] -19.3% | [6] 19.8%

CC(=O)c1cccc(NC(=O)C(=O)C(C(=O)c2ccccc2F)C2OC(=O)c3ccccc32)c1 (configuration not stated)
inactive: [1] 9.2% | [2] -7.2% | [3] -5.45% | [4] 3.7% | [5] -6.2% | [6] -4.05%

CCOC(=O)C(c1ccccc1)C(Cc1ccccc1)(c1ccccc1)c1ccccc1 (configuration not stated)
inactive: [1] 10.1% | [2] 9.2% | [3] 17.3% | [4] 19.6% | [5] -4.6% | [6] 10.7%

N#CCC(CC#N)C(c1cccc2ccccc12)c1cccc2ccccc12
inactive: [1] 9.85% | [2] -2.45% | [3] -3.85% | [4] 3.25% | [5] 18.7% | [6] -1.7%

CCN(CC)CCOc1cc(C)ccc1C(C)C
inactive: [1] -6.05% | [2] -12.6% | [3] 2.95% | [4] -32% | [5] -8.1% | [6] 26.4%

O=C1CNC(=O)N1CCCl
inactive: [1] 19.7% | [2] -4.7% | [3] -7.65% | [4] 6.3% | [5] 6.15% | [6] -6.7%

Nn1c(Cc2ccccc2)n[nH]c1=O
inactive: [1] 10.2% | [2] -13.3% | [3] 12.2% | [4] 6.55% | [5] -9.4% | [6] -14.2%

Cc1n(C)c(=O)c2ccccc2[n+]1C
inactive: [1] 5.35% | [2] 5.75% | [3] -7% | [4] -3.3% | [5] 1.95% | [6] 6.4%

C/C(=C\CNc1ncnc2c1ncn2C1CCCCO1)COP(=O)(O)O (configuration not stated)
inactive: [1] 19.6% | [2] 6.4% | [3] 19.6% | [4] 22.2% | [5] -4.8% | [6] 27.9%

O=S(=O)(O)c1cc(Cl)c(O)c(Cl)c1
inactive: [1] 7.25% | [2] -21.8% | [3] 9.15% | [4] -41.9% | [5] 6.8% | [6] 23.2%

Cc1nc(N)[nH]c(=O)c1CCCNc1ccc(CCCCCCC2(CCl)OCCO2)cc1
inactive: [1] 12.4% | [2] -0.15% | [3] 1.45% | [4] 2.9% | [5] 17.4% | [6] -9.4%

S=C(Nc1ccccc1)Nc1ccc(NC(=S)Nc2ccccc2)cc1
inactive: [1] 8.25% | [2] -0.25% | [3] -3.6% | [4] -4.95% | [5] -8.45% | [6] -52.2%

CC(C)(O)CCC(C)(C)O
inactive: [1] 60.3% | [2] -19.1% | [3] 41.9% | [4] -25.9% | [5] 0.5% | [6] 45.2%

CCC1C(OC)=CC(CC)(CO)C=C1OC (configuration not stated)
inactive: [1] 4.35% | [2] -3.45% | [3] 6.15% | [4] 14.2% | [5] 6.8% | [6] -6.3%

CCOC(=O)c1c[nH]c2c(C(F)(F)F)cccc2c1=O
inactive: [1] 15.6% | [2] -9.1% | [3] 1.55% | [4] 8.75% | [5] 24.6% | [6] 14.6%

CC(C)(C)OC(=O)c1cccc(C(=O)OC(C)(C)C)c1
inactive: [1] 0.6% | [2] 41.6% | [3] 32.2% | [4] -9.7% | [5] 39.1% | [6] 17.3%

CC(=O)OCCOC(=O)Nc1ccccc1
inactive: [1] 0.05% | [2] -14.5% | [3] -13.9% | [4] -22.2% | [5] -2.55% | [6] -4.85%

CC(=O)Oc1c(C(=O)O)cccc1-c1ccccc1
inactive: [1] -12.8% | [2] -7.1% | [3] 9.6% | [4] -15.8% | [5] 30% | [6] 4.95%

C=CCSc1nc2ccc(N3C(=O)C4C5C=CC(C5)C4C3=O)cc2s1 (configuration not stated)
inactive: [1] -15.2% | [2] -2.75% | [3] -6.35% | [4] -17.6% | [5] -8.3% | [6] -27.9%

CCOc1ccc(NS(=O)(=O)c2ccc(F)cc2)cc1
inactive: [1] -27.4% | [2] -21.3% | [3] -26.9% | [4] -6.2% | [5] -24.1% | [6] 3.05%

CC1C=C(Br)C(=O)C(n2cnc3c(=O)n(C)c(=O)n(C)c32)O1 (configuration not stated)
inactive: [1] 24.1% | [2] 13.5% | [3] 18.8% | [4] 8% | [5] 10.9% | [6] 34%

CC(=O)C1CCC2C3CC=C4CC(O)C=CC4(C)C3CCC12C (configuration not stated)
inactive: [1] 7.6% | [2] 22.1% | [3] 11.2% | [4] -1.65% | [5] 5.1% | [6] 17.9%

CCOC(=O)c1c(/C=N\Nc2ccccc2)nc2ccccc2c1-c1ccccc1
inactive: [1] 11.7% | [2] 0.6% | [3] -2.9% | [4] -6.5% | [5] -30.8% | [6] -7.4%

OCC[N+]12CCCN1CCC2
inactive: [1] -15.4% | [2] -27% | [3] -21.4% | [4] -12.9% | [5] -15.3% | [6] -30.4%

C=CCc1cc(N)ccc1O
inactive: [1] 15.9% | [2] 8.9% | [3] 11.8% | [4] 11.8% | [5] 11.7% | [6] 7.9%

CCCCCCCCCCCC(=O)OCc1ccccc1
inactive: [1] -3.9% | [2] 17.8% | [3] 3.1% | [4] 18.2% | [5] -3.5% | [6] 25.8%

CCc1cccc(CC)c1N=Cc1ccccc1O
inactive: [1] 32.8% | [2] 11% | [3] 21.6% | [4] 16.1% | [5] 10.8% | [6] 19%

O=C(O)CC1(c2ccccc2)CCCCC1
inactive: [1] -1.1% | [2] 7.05% | [3] 0.65% | [4] -6.2% | [5] 46.8% | [6] 2.3%

COC(=O)CCC(C)C1CCC2C3CCC4CC5CCC4(C)C3(O5)C(Br)C(Br)C12C (configuration not stated)
inactive: [1] -11.8% | [2] -48.1% | [3] -32.5% | [4] -33% | [5] -25.5% | [6] -4.8%

Brc1ccc(C=C2c3ccccc3-c3ccccc32)cc1
inactive: [1] -11.1% | [2] -8% | [3] -16.4% | [4] 6.85% | [5] 7.65% | [6] 1.95%

CC12CCC3c4ccc(O)cc4C(=O)CC3C1CCC2O (configuration not stated)
inactive: [1] -16.1% | [2] 7.6% | [3] 5.8% | [4] -29.8% | [5] -11.2% | [6] -17.6%

CC(=O)OC12c3ccccc3C(c3ccccc31)C1C(=O)N(c3ccccc3O)C(=O)C12 (configuration not stated)
inactive: [1] -15.8% | [2] -17.4% | [3] -4.15% | [4] 6.2% | [5] -5.4% | [6] 7.7%

CC(=O)Nc1c(Nc2ccc3c(=O)[nH]ccc3c2C)cc[nH]c1=O
inactive: [1] 22.1% | [2] 13.7% | [3] 17.1% | [4] 14.5% | [5] 10.4% | [6] 27.5%

CCOC(=O)Nc1cc2c(c(N)n1)N=C(c1ccc(OC)cc1)CN2
inactive: [1] 33.1% | [2] -6.75% | [3] 24.5% | [4] 30% | [5] 21.5% | [6] 11.2%

O=S1(=O)c2ccccc2N2CCCc3cc(Cl)cc1c32
inactive: [1] -49.9% | [2] -23.1% | [3] -41.7% | [4] -3.35% | [5] -8.9% | [6] -4.15%

Cc1cc(O)c(C(C)C)cc1NC(=S)Nc1ccc(S(=O)(=O)c2ccc(NC(=S)Nc3cc(C(C)C)c(O)cc3C)cc2)cc1
inactive: [1] 7.55% | [2] 20.1% | [3] 36.9% | [4] 17.9% | [5] 6.65% | [6] 51.2%

Cc1ccc(S(=O)(=O)OC2=C/C(=N\c3onc(C)c3C)c3ccccc3C2=O)cc1
inactive: [1] -41.6% | [2] -19.4% | [3] -27.9% | [4] -5.4% | [5] -15% | [6] -19.3%

COC(=O)NC1=Nc2ccc(Cl)cc2NS1
inactive: [1] 2.4% | [2] -10.2% | [3] -25.1% | [4] 2.05% | [5] 22.1% | [6] -4.65%

CC1(C(=O)O)CCCC2(C)C3=CC(=O)CCC3=CCC12 (configuration not stated)
inactive: [1] -3.7% | [2] 18.1% | [3] 8.7% | [4] 2.95% | [5] 24.7% | [6] 4.5%

C[N+]1(C)CCC(c2ccccc2)(c2ccccc2)/C(=C2/C(=O)C(c3ccccc3)(c3ccccc3)CC[N+]2(C)C)C1
inactive: [1] -4.55% | [2] -7.9% | [3] 0.75% | [4] 35% | [5] -32% | [6] -20.8%

CCCC(=O)NC(NC1CCCCC1)(C(=O)OCC)C(F)(F)F (configuration not stated)
inactive: [1] -17.3% | [2] -0.15% | [3] -15.6% | [4] 18.4% | [5] -7.25% | [6] -45.1%
